A selection: hits, their analogues and other compounds. The true share with any hit is near 22%.
cytoskel mod: modifiers of F-actin cytoskeleton organization, primary screen, imaging, HUVEC, phalloidin staining, high-content imaging. HUVEC TNFa F-actin phalloidin imaging. inhibition, % at 2 µM. 0.18% of 91,000 active. AID 836, 2007;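 active = inhibition above the batch mean plus 3 SD and confirmed as a hit by visual image inspection, cut at about 30% in these data, passing the limit was not always enough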
E-sel TNF inh: E-selectin induction blockers in HUVEC – imaging, immunofluorescence, high content, primary screen | inhibition, % at 2 µM | 0.71% of 120,000 active | HUVEC TNFa-induced E-selectin immunofluorescence;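 active = inhibition above the batch mean plus 3 SD, and confirmed as a hit on visual image review, cut at about 43% in these data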;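 also: 0% = TNF-stimulated DMSO wells and 100% = unstimulated control wells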
CYP2C19 inh: blockers of cytochrome P450 2C19 activity – biochemical, luminescence, ADME assay, primary screen; P33261; CYP2C19 Supersomes, luciferin-H EGE luminescence, 30 min; inhibition, % at 5 µM; 21% of 96,000 active;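 active = CYP2C19 inhibition above a set limit at 5 µM in the primary screen, cut at about 50% in these data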;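 also: plate controls were negative control wells for no effect and 2.5 mM tranylcypromine positive control for full effect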
CYP2C9 act: human CYP2C9 activators, primary screen, biochemical, luminescence | recombinant CYP2C9, luciferin-H conversion; stronger effect = higher value; factor 1 = untreated enzyme, 0 = blocked | 1.4% of 96,000 active | activation factor at 5 µM;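 active = activation factor of 2 or more for CYP2C9 at a 5 µM dose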;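 also: 0 = sulfaphenazole-blocked wells and 1 = vehicle-only wells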
Target sequence (P11712 whole entry, looked up): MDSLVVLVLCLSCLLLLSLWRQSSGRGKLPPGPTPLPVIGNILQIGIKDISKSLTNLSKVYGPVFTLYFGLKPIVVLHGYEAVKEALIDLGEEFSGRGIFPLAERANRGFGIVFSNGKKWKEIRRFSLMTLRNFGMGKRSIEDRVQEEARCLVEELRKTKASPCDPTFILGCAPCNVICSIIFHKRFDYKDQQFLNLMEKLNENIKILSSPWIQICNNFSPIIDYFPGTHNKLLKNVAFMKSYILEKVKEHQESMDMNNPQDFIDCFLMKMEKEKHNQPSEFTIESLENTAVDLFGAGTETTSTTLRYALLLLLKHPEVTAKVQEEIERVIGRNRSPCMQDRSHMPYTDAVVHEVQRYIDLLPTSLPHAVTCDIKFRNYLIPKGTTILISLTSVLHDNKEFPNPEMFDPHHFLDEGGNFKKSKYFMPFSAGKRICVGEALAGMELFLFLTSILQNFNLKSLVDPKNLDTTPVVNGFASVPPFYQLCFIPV
CYP2C9 inhib: blockers of cytochrome P450 2C9 activity – biochemical, luminescence, ADME assay, primary screen; P11712; CYP2C9 Supersomes, luciferin-H conversion; inhibition, % at 5 µM; 20% of 96,000 active;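 active = blocking of liver enzyme CYP2C9 beyond about 50% at 5 µM, limit read from the data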
CYP2C19 act: human CYP2C19 activators, primary screen, biochemical, luminescence. recombinant CYP2C19, luciferin-H EGE luminescence; stronger effect = higher value; 0 = fully inhibited enzyme, 1 = untreated enzyme. activation factor at 5 µM. 96,000 tested, under 10 active. AID 1025, 2008;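 active = activation factor of at least 2 at 5 µM in the primary screen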;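 also: 0 = wells with 2.5 mM tranylcypromine and 1 = vehicle-only wells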
* hit, by the source's call; x = not tested or not shown.

SMILES | cytoskel mod | E-sel TNF inh | CYP2C19 inh | CYP2C9 act | CYP2C9 inhib | CYP2C19 act
COc1ccc(-c2nc(Cn3c(SCc4ccccc4F)nc4ccncc43)c(C)o2)cc1 | 2 | x | 97* | 0.3 | 73* | 0
COc1ccc(-n2c(=O)c3ccccc3n(CC(=O)NC3CCCC3)c2=O)c(OC)c1 | -2 | 0 | -14 | 1.1 | -6 | 1.1
CC1Cc2nc(SCC(=O)Nc3ccc4c(c3)OCO4)n(CCc3ccccc3)c(=O)c2S1 (configuration not stated) | x | -24 | 44 | 0.2 | 85* | 0.6
O=C(COC(=O)c1ccco1)NCc1cccs1 | -4 | -3 | 38 | 0.9 | 6 | 0.6
Cc1n[nH]c(C)c1S(=O)(=O)N(CC(=O)N1CCc2ccccc21)c1ccc(C(C)C)cc1 | -6 | -11 | 19 | 0.4 | 58* | 0.8
O=C(c1ccc(F)cc1)n1c(NCc2ccccc2)n[nH]c1=S | x | -6 | x | x | x | x
Cn1c(SCC(=O)c2ccc(F)cc2)nnc1-c1ccccc1N | -3 | -8 | 75* | 1 | 0 | 0.2
COc1cc(OC)c(OC)cc1CN1CCc2ccccc2C1 | x | 24 | 52* | 0.9 | 6 | 0.5
CCOC(=O)CSc1nnc(-c2cccc(Cl)c2)n1CC | -13 | 12 | 52* | 0.9 | 7 | 0.5
Cn1c(SCC(=O)N2CCCc3ccccc32)nnc1-c1ccccc1 | 6 | -12 | 39 | 1 | 4 | 0.6
Cc1cc(C)n(-c2nc3ccccc3nc2N2CCCC2)n1 | -2 | -8 | 40 | 0.8 | 18 | 0.6
Cc1noc(/C=C/N(C)C)c1S(=O)(=O)N1CCCC(C(=O)NCc2ccc(Cl)cc2)C1 (configuration not stated) | -14 | 9 | 50 | 0.2 | 77* | 0.5
CCN(CC)c1ncnc2sc(C(=O)N3CCN(c4ccc(OC)cc4)CC3)c(C)c12 | x | -95 | 29 | 0.7 | 31 | 0.7
CCn1c(SCC(=O)Nc2cc3oc4ccccc4c3cc2OC)nnc1-c1cccs1 | 9 | 10 | 41 | 0.4 | 55* | 0.6
COc1ccccc1-n1c(C)nc(=O)c(-c2ccccc2)c1C | -3 | 8 | 78* | 0.9 | 7 | 0.2
O=C(CSc1ccc2nnc(-c3cccnc3)n2n1)NCc1ccc2c(c1)OCO2 | 1 | x | -13 | 0.9 | 11 | 1.1
CCN(CC)c1nc2ccccc2nc1C(C#N)C(=O)NCCc1ccccc1 (configuration not stated) | -10 | 18 | 13 | 0.5 | 54* | 0.9
Cn1c(CNc2ccc(Cl)cc2)nnc1SCc1ccccc1 | 16 | -9 | 34 | 0.4 | 57* | 0.7
COc1ccc(N(C(=O)c2cccnc2)S(=O)(=O)c2ccc3c4c(cccc24)C(=O)N3C)cc1 | x | -12 | x | x | x | x
Cc1cc(NCc2ccccn2)nc2ccccc12 | -9 | 4 | 56* | 3* | -197 | 0.4
Cc1ccc(-c2csc(NC(=O)C3CCN(S(=O)(=O)c4cccs4)CC3)n2)cc1 | x | 12 | x | x | x | x
CS(=O)(=O)N1CCCC(C(=O)NCCCN2CCc3ccccc3C2)C1 (configuration not stated) | 12 | -3 | 13 | 1.2 | -15 | 0.9
CCOC(=O)c1sc(=S)n(-c2ccccc2Cl)c1SC | 4 | 4 | 20 | 0.8 | 17 | 0.8
O=C(CSCCNS(=O)(=O)c1ccccc1)Nc1ccccc1 | 6 | -3 | 92* | 0.5 | 50 | 0.1
c1ccc(-c2noc(-c3cccc4ccccc34)n2)nc1 | x | 17 | 64* | 1 | 1 | 0.4
COc1ccc(C(=O)Nc2cnn(Cc3ccc(Cl)cc3)c2)cc1OC | x | -3 | x | x | x | x
Cn1cc(SCC(=O)N2CCCc3ccccc32)c2ccccc21 | 4 | 9 | 98* | 0.8 | 18 | 0
